# In the library only some 21% were active in any assay of this set; here they are far more common.
# Pf growth 48h: inhibits P. falciparum growth in the first generation, 48 h; AID 504832; 310,000 compounds, 5.9% hits; P. falciparum luciferase growth in erythrocytes, 48 h; Potency, µM (doses to about 28.7 µM), hits mostly inhibitors; active means well fitted inhibition curve with a large enough effect; inconclusive means small, poorly fitted or top-dose-only effect, or another doubt; inactive means no such curve, though single readings can be large or run the other way
#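 A one-generation exposure of luciferase-tagged malaria parasites in RPMI 1640/Albumax erythrocyte culture, 37 C and 5% CO2. Inhibition is inferred from decreased luminescence after adding detection reagent.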
# SARS PLpro yeast: inhibitors of SARS-CoV papain-like protease in yeast; S. cerevisiae expressing SARS-CoV PLpro, growth rescue; Potency, µM (highest dose often 32.9 µM), most hits filed as activators; 330,000 compounds, 0.19% hits; AID 485353; further: nearly all actives have a fitted effect of over 55% in size
# Shiga toxin inh: inhibitors of Shiga toxin in Vero cells. AID 2315. 290,000 compounds, 9.2% hits. inhibition, % at 38.7 µM. Vero cells, Shiga toxin protein synthesis inhibition reporter; in the data active means inhibition mostly above about 28%, no sharp cut-off; inactive means mostly below about 43%
# Cycloheximide cs: counter-screen hit for Shiga toxin inhibitors, cycloheximide; cell reporter, cycloheximide protein synthesis inhibition counterscreen; max response, %; 300,000 compounds, 12% hits; AID 2314; in the data active means max response mostly above about 13%, no sharp cut-off; inactive means mostly below about 14%; further: read at 38.3 µM for the half of the compounds with a filed dose
# NS1 inh: inhibitors of influenza NS1 protein function. Potency, µM (titrated, usually from 46.1 µM). 270,000 compounds, 0.4% hits; further: actives are rising curves; nearly all actives have a fitted effect of over 50% in size
#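 OD600 was taken as the measure of yeast growth restored by compound in an NS1-expressing S. cerevisiae strain. Cells had been washed out of glucose medium and diluted 1:100 into galactose -URA medium, pH 6.0.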
# Pf growth 96h: P. falciparum growth inhibition at 96 hour, primary screen for plastid delayed-death inhibitors. Potency, µM (series often up to 28.7 µM), actives largely listed as inhibitors. 320,000 compounds, 6.9% hits. AID 504834. P. falciparum luciferase reporter growth, 96 h; active means well fitted inhibition curve with a large enough effect; inconclusive means small, poorly fitted or top-dose-only effect, or another doubt; inactive means no such curve, though single readings can be large or run the other way
#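 Two-generation exposure (96 h) targets delayed-death phenotype. Reporter parasites carrying integrated firefly luciferase, in red cells at 2% hematocrit and 0.05% parasitemia final, kept at 37 C, 5% CO2; luminescence loss indicates inhibition.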
# Numbers stand for hits; n = inactive; u = inconclusive; x = no result shown; + = active, no number; [ ] = another dose, or the depositor's remark. Unless noted, the call rests on the fitted dose curve.
SMILES,Pf growth 48h,SARS PLpro yeast,Shiga toxin inh,Cycloheximide cs,NS1 inh,Pf growth 96h
Nc1cnn(Cc2ccccc2F)c1,n,n,n,n,x,n[1.15 µM]
CC(C)C[C@@H](CSc1ccccc1)N1CCN(C)CCC1=O,n,n,n,17.6,n,n
O=C(CNC(=S)N(Cc1ccccc1)Cc1cccnc1)N1CCOCC1,n,n,n,n,x,n
S=C(Nc1ccc(Nc2ccccc2)cc1)NN1CCOCC1,n,n,n,n,n,n
Clc1ccc(NCc2cccnc2)c(Cl)c1,x,n,n,n,n,u
CC(=O)c1ccc(NC(=O)CNCc2cccs2)cc1,x,n,52,54,n,n
CCOc1ccc(-c2nc(CSc3nnc(N)s3)cs2)cc1OC,n,n,84.8,33.2,n,x
COc1cccc(NC(=S)N2CCC(NC(=O)C3CCCCC3)CC2)c1,n,n,n,n,n,n
FC(F)(F)c1cc(-c2ccc(Cl)cc2)nc(NCc2cccnc2)n1,3.7µM,n,n,n,n,x
Oc1ccc(-c2csc(-c3c[nH]c4ccccc34)n2)c(O)c1,n,n,60,70,n,n
COc1ccc(CCNC(=O)CSc2nnc(-c3ccco3)c(-c3ccco3)n2)cc1OC,n,n,n,n,n,n
CCOC(=O)N1CCN(C(=O)c2ccc3nc4ccc(Cl)cc4c(=O)n3c2)CC1,n,n,n,n,n,u
Cc1ccc(C(=O)c2cnc3ccccc3c2-c2ccccc2)cc1,13.1µM,n,n,n,n,10.4µM
CCCCn1c(SCC(N)=O)nc2c(sc3ccccc32)c1=O,x,n,n,n,n,n
CCn1nc(CC(=O)O)c2ccccc2c1=O,n,n,n,n,n,n
CN1CCc2c(sc3c2C(=O)NC(c2ccccn2)N3)C1 (stereo not given),n,n,n,21,n,n
COc1ccc(-n2nc([N+](=O)[O-])c(=NCc3cccnc3)n2O)cc1,n,n,n,65.3,n,u
CCCN(CC(=O)Nc1cc(C)on1)CC(=O)Nc1ccccc1C,u,n,x,x,x,n
O=C(COC(=O)CNC(=O)c1cccs1)Nc1ccc(C(F)(F)F)cc1[N+](=O)[O-],u,n,x,x,x,n
COc1cc(/C=C2/SC(=S)NC2=O)ccc1OS(=O)(=O)c1ccc(C)cc1,n,n,n,n,n,12µM
N#Cc1ccccc1Cn1c(=O)oc2ccccc21,n,n,n,n,n,n
COC(=O)Cc1c(C)c2ccc(OCC(C)=O)c(C)c2oc1=O,n,n,92,43,n,x
C/C(Cn1cnc([N+](=O)[O-])n1)=N/NC(=O)COc1ccccc1Cl,n,n,n,n,n,n
Cc1cc(NC(=O)CSc2nnc(-c3ccc(S(=O)(=O)N4CCCC4)cc3)n2C)no1,u,n,n,n,n,12µM
CC1CCN(CC(=O)N2c3ccccc3CCc3ccccc32)CC1,15µM,n,n,n,n,n
SMILES,Pf growth 48h,SARS PLpro yeast,Shiga toxin inh,Cycloheximide cs,NS1 inh,Pf growth 96h
Cc1ccc(C)c(NC(=O)CCN2CCN(CCO)CC2)c1,n,n,x,n,n,n
O=C1NC(c2cccnc2)Nc2sc3c(c21)CCCC3 (stereo not given),n,n,61,33,n,n
O=C1CCCN1CCCNc1nc2c(S(=O)(=O)c3ccc(Br)cc3)nnn2c2ccccc12,u,n,n,n,n,u
Cc1cc(C)nc(N2CCC(C(=O)NCc3cccc(C(F)(F)F)c3)CC2)n1,n,n,n,n,n,2.1µM
Cc1ccc(N(CC(=O)N2CCN(c3ccccc3F)CC2)S(=O)(=O)c2c(C)noc2C)cc1,u,x,n,n,n,9.3µM
Cc1ccc(Nc2cccccc2=O)cc1,n,n,n,16,n,x
CSCCC(NC(=O)c1ccccc1Cl)C(=O)NCCc1ccccn1 (stereo not given),x,n,x,x,x,x
COc1cc(CNCCc2ccc(S(N)(=O)=O)cc2)ccc1OCc1ccc(Cl)cc1,8.3µM,n,n,n,n,6.6µM
COc1cc(-c2noc(C)c2-c2ccc3[nH]ccc3c2)cc(OC)c1OC,u,n,n,n,n,10µM
CCOC(=O)N1CCc2c(sc3c2C(=O)NC(c2ccc(-c4ccc(Cl)cc4)o2)N3)C1 (stereo not given),x,x,x,x,n,x
O=C(NC(=S)N1CCN(c2ccccn2)CC1)c1ccco1,n,n,n,18,n,n
CCOc1ccc(S(=O)(=O)N2CCOCC2)cc1NC(=O)CCOc1ccc(C(C)(C)C)cc1,u,n,x,x,x,u
Cc1cc(C(=O)CCl)c(C)n1CCc1ccccc1,n,n,n,n,x,n
Cc1ccc2nc(/C(C#N)=C\c3ccc([N+](=O)[O-])o3)[nH]c2c1,10µM,n,n,n,n,u
COc1ccc(-c2c(C)[nH]n3c(=O)c(Cc4ccccc4)c(C)nc23)cc1,u,n,n,n,n,n
N=C1C(c2nc3ccccc3s2)=C(O)CN1Cc1ccccc1,n,n,+,30,n,n
Cn1nnnc1Sc1ncnc2scc(-c3ccccc3C(F)(F)F)c12,13µM,n,x,x,x,7.4µM
CCCCNS(=O)(=O)c1ccc2nc(SCC(=O)c3ccc(C#N)cc3)[nH]c2c1,u,n,n,n,n,u
O=C(NCc1ccco1)/C(=C/c1ccc(Cl)cc1)NC(=O)c1ccco1,n,n,n,n,n,n
COCCNC(=O)/C(C#N)=C/c1ccc(O)cc1,n,n,n,19,n,n
COc1ccc2c(c1)C(=O)N(Cc1ccccc1)C(=O)C2(C)C,u,n,n,n,n,u
Cc1ccc(SCc2[nH]nc3c2C2(C(=O)Nc4ccc(F)cc42)C(C#N)=C(N)O3)cc1 (stereo not given),n,n,n,n,n,x
O=C(c1ccco1)N1CCN(c2ccc([N+](=O)[O-])cc2F)CC1,n,n,40,13,n,n
Cc1nc(CSc2nnc(N)s2)cs1,n,n,n,n,x,u
Cc1ccc(NC2=C(Cl)C(=O)OC2OC(C)C)cc1 (stereo not given),n,n,n,n,x,13µM
SMILES,Pf growth 48h,SARS PLpro yeast,Shiga toxin inh,Cycloheximide cs,NS1 inh,Pf growth 96h
CC(C)OP(=O)(OC(C)C)C1(O)C(=O)Nc2ccccc21 (stereo not given),n,n,n,n,n,2.6µM
Cc1sc(NC(=O)c2ccco2)c(CN2CCN(c3ccccn3)CC2)c1C,9.3µM,n,n,32,n,n
COc1cc(C(=O)Nc2ccc(-c3nc4cc(C)ccc4o3)c(O)c2)cc(OC)c1OC,u,n,n,n,n,u
Cc1ccc(NC(=O)CN(C)CC(=O)Nc2ccc(N3CCOCC3)cc2)c([N+](=O)[O-])c1,n,n,n,n,u,n
O=C(COC(=O)/C=C/c1ccc(C(F)(F)F)cc1)NCC1CCCO1 (stereo not given),u,n,x,x,x,n
CCOC(=O)C1(Cc2cccc(F)c2)CCN(Cc2nc(CC)[nH]c2C)CC1,3.3µM,n,n,n,n,n
COc1ccc(-n2nc([N+](=O)[O-])c(=NCCc3ccc(Cl)cc3)n2O)cc1,u,n,n,n,n,u
Cc1ccc(SCCc2cc[n+](CC(=O)c3ccccc3)cc2)cc1,n,n,125,51,n,u

# Screening results: PubChem BioAssay, National Center for Advancing Translational Sciences (NCATS)
